Measurements taken from PubChem BioAssay AID624330 (Southern Research Specialized Biocontainment Screening …, 2012).
Among all 340,000 compounds or so, about 2,100 (0.62%) were called active.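 Rule for the calls: active = first-screen hits whose inhibition reached a set limit at any dose in the follow-up dose series; inconclusive = inhibition above the set first-screen limit but never retested; inactive = the rest.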 Only a sample is shown. Results with a measured potency or affinity are listed apart.

The molecules below were run against Rac GTPase-activating protein 1 (Homo sapiens) (UniProt Q9H0H5) (assay: blockers of MgcRacGAP-driven Rac1 GTP hydrolysis – biochemical, ADP Hunter fluorescence, primary and confirmatory, confirmation (AID 624330;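 note: fluorescence reports GDP produced by GAP-driven GTP hydrolysis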)). Settings: MgcRacGAP-stimulated Rac1 GTP hydrolysis, at 30 µM, hits give high values, GST-tagged Rac1 F28L mutant substrate.
Rac GTPase-activating protein 1 (Homo sapiens), sequence (Q9H0H5 whole entry, looked up): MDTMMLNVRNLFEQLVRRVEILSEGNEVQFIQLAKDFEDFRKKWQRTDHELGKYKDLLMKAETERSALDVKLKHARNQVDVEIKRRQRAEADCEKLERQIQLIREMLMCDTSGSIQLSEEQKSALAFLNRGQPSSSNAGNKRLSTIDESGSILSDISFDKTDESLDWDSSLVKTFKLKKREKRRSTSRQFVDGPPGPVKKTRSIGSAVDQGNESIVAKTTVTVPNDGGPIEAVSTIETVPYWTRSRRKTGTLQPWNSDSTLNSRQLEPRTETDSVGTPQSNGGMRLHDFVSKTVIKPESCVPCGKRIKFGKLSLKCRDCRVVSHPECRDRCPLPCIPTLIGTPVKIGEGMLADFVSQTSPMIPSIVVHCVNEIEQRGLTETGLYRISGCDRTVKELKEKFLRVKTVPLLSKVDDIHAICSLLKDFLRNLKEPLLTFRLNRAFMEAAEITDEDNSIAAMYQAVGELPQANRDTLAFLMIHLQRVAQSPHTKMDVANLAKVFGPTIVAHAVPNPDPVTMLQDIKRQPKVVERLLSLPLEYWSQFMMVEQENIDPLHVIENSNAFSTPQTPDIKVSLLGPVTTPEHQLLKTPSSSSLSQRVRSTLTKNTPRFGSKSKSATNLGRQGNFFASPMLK

inhibition, inactive:
CCOc1ccc(C2NC(=O)C(C#N)=C(S)N2c2ccc(C)cc2)cc1OC (stereo unspecified) 51%, COc1ccc(N2C(S)=C(C#N)C(=O)NC2c2ccc(OC)c(OC)c2)cc1 (stereo unspecified) 29%, Cc1cc(C)c2[nH]c(=O)c(CN(CC3CCCO3)C(=S)NCc3ccco3)cc2c1 (stereo unspecified) 10.7%, CN(CC(=O)Nc1ccc(S(=O)(=O)N2CCCC2)cc1)Cc1cccc(Cl)c1Cl 4.27%, Cc1ccc(CN2CC(C(=O)Nc3nc(C)cs3)CC2=O)cc1 (stereo unspecified) -0.43%, CCn1c2ccccc2c2cc(NC(=O)CN3CCCC3)ccc21 5.72%, OC(COc1ccc(Cl)cc1)CN1CCCCC1 (stereo unspecified) -6.24%, CC(C)NCC(O)COCCOc1ccc(Cl)cc1 (stereo unspecified) -1.4%, Clc1ccc(OCCCCN2CCCCC2)cc1 28.9%, COc1ccc(OCC#CCNC(C)(C)C)cc1 18%, CN(C)CCCNc1ncnc2oc(-c3ccccc3)c(-c3ccccc3)c12 10.3%, COc1ccccc1NC(=O)Cn1c(C)nc2c(sc(=S)n2Cc2ccco2)c1=O 8.75%, COC(=O)[C@H]1C[C@H]1[C@@H](NC(=O)c1ccc[nH]1)c1ccccc1 -1.4%, CC(=O)c1ccc(N2CCN(CC(=O)NCc3ccccc3)CC2)cc1 6.75%, CN(Cc1ccccc1)c1nc2c(c(=O)[nH]c(=O)n2C)n1CCOc1ccccc1 13.5%, O=c1/c(=C/c2ccccn2)sc2nc3ccccc3n12 6.92%, Cc1ccc2c(nc3s/c(=C\c4ccc(-c5ccccc5C(=O)O)o4)c(=O)n32)c1C 19.4%, CC1(C)OC(=O)C(=CNCCc2ccc(O)cc2)C(=O)O1 17.2%, CC1(C)CC(=O)C(N=Nc2ccc(-c3ccccc3)cc2)=C(O)C1 9.24%, O=C(Cn1nnc(-c2ccc(Cl)cc2)n1)NC1CCS(=O)(=O)C1 (stereo unspecified) 9.8%, O=[N+]([O-])c1ccc(S(=O)Cc2ccccc2)c([N+](=O)[O-])c1 (stereo unspecified) 4.1%, N#Cc1c(N)n(Cc2ccccc2)c(=O)c2cc([N+](=O)[O-])ccc12 9.07%, O=c1c2c([N+](=O)[O-])cc([N+](=O)[O-])cc2sn1Cc1ccccc1 31%, O=C1c2ccc([N+](=O)[O-])cc2S(=O)(=O)N1Cc1ccccc1 11.7%, CCOC(=O)C(=CNc1ccc(O)c(C(=O)OC)c1)C(=O)OCC 17%, Cc1c(C(=O)COC(C)(C)C)[nH]c2ccccc12 8.87%, O=C(NNC1OC(CO)C(O)C(O)C1O)c1cccc(Br)c1 (stereo unspecified) 0.41%, CC(=O)Nc1ccc(N/C=C/C(=O)C(C)(C)C)cc1 7.27%, COc1ccc(N/C=C/C(=O)C(C)(C)C)cc1 16.3%, O=C(O)CCCn1ccc2cc(S(=O)(=O)N3CCCC3)ccc21 4.17%, Cc1cc(Br)ccc1OCCN1CCCC1 31.4%, CC1CCN(CCCOc2ccc(Cl)cc2Br)CC1 20.7%, Clc1ccc(OCCCN2CCCCC2)c(Br)c1 27.6%, Cc1cc(Br)ccc1OCCOCCN1CCCC1 21.4%, COC(=O)C1C(O)=C(C=Nc2ccccc2)C(=O)CC1(C)C (stereo unspecified) -0.8%, CCC(=NCc1ccccc1)C1=C(O)C(C(=O)OC)C(C)(C)CC1=O (stereo unspecified) 2.32%, CCCC(=O)C1=C(O)C(C(=O)OC)C(C)(C)CC1=Nc1ccc(N)cc1 (stereo unspecified) 7.34%, COC(=O)C1C(O)=C(C=Nc2ccc3ccccc3c2)C(=O)CC1(C)C (stereo unspecified) 4.62%, CCCCC(=Nc1ccc(N)cc1)C1=C(O)C(C(=O)OC)C(C)(C)CC1=O (stereo unspecified) 28.1%, CCCC(=Nc1ccccc1)C1=C(O)C(C(=O)OC)C(C)(C)CC1=O (stereo unspecified) -1.06%, CC(C)Cn1c(N)c(/C=N/NC(=O)c2ccc(Cl)cc2)c(=O)n(C)c1=O 14.9%, Cc1cccc(CNc2ccc(C(CC(N)=O)NC(=O)c3ccccc3)cc2[N+](=O)[O-])c1 (stereo unspecified) -3.89%, O=C(CSc1nccn1-c1ccc(Cl)cc1)N1CCCc2ccccc21 4.77%, Cc1ccc(NC(=O)N2CCCc3ccccc32)cc1C 3.97%, Cc1ccc2nc(C)cc(C(=O)OCC(=O)Nc3cccnc3Cl)c2c1 5.5%, COC(=O)c1ccc(Oc2coc3cc(OCc4ccc([N+](=O)[O-])cc4)ccc3c2=O)cc1 -3.99%, CCN1CCN(CCNC(=O)Cn2c(=O)c3cccn3c3ccc(F)cc32)CC1 13.8%, C#CCNC(=O)C1=C[C@@H](C2CCCCC2)C[C@@H](OCCCCO)O1 6.51%, C=CCn1c(SCCNC(C)=O)nc2cc(-c3ccccc3)sc2c1=O -6.43%, CCN(CC)CCOC(=O)/C=C/c1ccccc1 8.82%, CCN(CC)C(=O)/C=C/c1ccccc1 10.4%, COc1cccc(CNC(=O)CCC2CCCN(C(=O)c3ccc(C)nc3)C2)c1 (stereo unspecified) -7.59%, CN1C(=O)S/C(=C\c2ccccc2OCc2ccc(C(=O)O)cc2)C1=O 7.03%, O=C1NC(=S)N/C1=C\c1ccccc1OCc1ccc(C(=O)O)cc1 7.81%, CCCCC(=O)Nc1nn(CC(C)C)c2nc3ccccc3cc12 -1.14%, OCCN(Cc1ccccc1)Cc1cccc(C(F)(F)F)c1 16.5%, Cc1cccc(N2N=C(C(=O)O)CCC2=O)c1 -5.61%, Cc1nnc2ccc(N3CCN(c4cccc(C(F)(F)F)c4)CC3)nn12 5.89%, Cc1cc(=O)c(C(=O)O)nn1-c1cccc(C(F)(F)F)c1 6.55%, COCC(=O)N1CCN(c2cccc(C(F)(F)F)c2)CC1 4.48%, Cc1cccc(N2C(=O)CCC2=O)c1 7.43%, CCOc1cccc(CN2CCN(c3cccc(C(F)(F)F)c3)CC2)c1O 0.147%, FC(F)(F)c1cccc(N2CCc3cn[nH]c32)c1 12.6%, COC(=O)c1sccc1NC(=O)CN(C)NS(=O)(=O)c1ccc([N+](=O)[O-])cc1 -4.11%, CNC(=S)NCCCc1ccccc1 8.61%, C/C=C(\C)C(=O)OC1[C@H](OC(C)=O)C2(CO)C(CC1(C)C)C1=CCC3C4(C)CCC(O[C@@H]5O[C@H](C(=O)O)[C@@H](O[C@@H]6O[C@H](CO)[C@@H](O)[C@H](O)[C@H]6O)[C@H](O)[C@H]5O[C@H]5O[C@H](CO)[C@@H](O)[C@H](O)[C@H]5O)[C@](C)(CO)C4CCC3(C)[C@]1(C)C[C@H]2O (stereo partly specified) 1.06%, COCCOC1CCN(C(=O)C2CCC(=O)N(CCc3ccccc3)C2)CC1 (stereo unspecified) 9.57%, CCC(=O)c1ccc(CCCCCC(=O)O)s1 3.88%, O=C(O)/C=C/C(=O)Nc1ccccc1SC(F)(F)F -1%, COc1ccc([N+](=O)[O-])cc1N(CC(=O)NCCCOC(C)C)S(C)(=O)=O 7.79%, Cc1ccc(C)c(NC(=O)C2CCCN(c3cnccn3)C2)c1 (stereo unspecified) 14.2%, C/C(=N\NC(=O)c1cccc(N/N=C(\C)c2ccccc2)c1)c1ccccc1 0.42%, C/C(=N\NC(=O)c1cc(O)ccc1O)c1cccc(NC(=O)c2cccc(Cl)c2)c1 25.5%, O=C(CCC1CCCN(C(=O)c2cncs2)C1)NCc1ccc(F)c(F)c1 (stereo unspecified) 4.71%, CC(C)Sc1nc2ccsc2c(=O)[nH]1 8.22%, O=C(CC1CCCC1)Nc1ccc(Cl)c(S(=O)(=O)N2CCOCC2)c1 1.97%, Cc1ccnc(NC(=S)NC(=O)/C=C/c2ccc(Cl)cc2)c1 3.91%, CN(C)CCCn1c(SCc2c(Cl)cccc2Cl)nnc1-c1ccncc1 25.2%, CCOCCCn1c(SCc2ccccc2)nnc1-c1ccncc1 7.47%, Cc1cc(C)cc(NC(=O)c2cc3c(=O)n4ccccc4nc3s2)c1 7.35%, CC(C)(C)NC(=O)COC(=O)c1ccc(Cl)nc1 2.54%, COc1ccc([C@H]2CN(c3ccccc3)C(=O)[C@@H]2CC(=O)Nc2ccccc2)cc1 9.26%, COc1ccc(NC(=O)C[C@H]2C(=O)N(c3ccc(Br)cc3)C[C@@H]2c2ccc(OC)cc2)cc1 15.9%, COc1ccc(-c2csc(N(CCCN(C)C)C(=O)c3cc(OC)c(OC)c(OC)c3)n2)cc1 4.15%, CC(C)(C)C(=O)N1CCN(c2ccc([N+](=O)[O-])cc2Cl)CC1 5.07%, O=[N+]([O-])c1ccc(N2CCN(c3ccccc3O)CC2)c(Cl)c1 -5.04%, O=[N+]([O-])c1ccc2c(c1)Cc1cc(F)ccc1-2 -1.78%, Nc1ccc2c(c1)Cc1cc([N+](=O)[O-])ccc1-2 14.4%, Brc1ccc(-c2noc(C3CCCCC3)n2)cc1 11.8%, Cc1cc(C)n(-c2cccc(Cl)c2C#N)n1 7.18%, CCOC(=O)c1c(C)c(C(=O)Nc2ccc(F)cc2)c(C)n1C 1.27%, CCOC(=O)c1sc(C)c2c1NC1(CCCCCC1)NC2=O 1.2%, COc1ccc(/C=N/NC(=O)c2cccnc2)cc1O 28.2%, COc1cc(/C=N/NC(=O)c2cnccn2)cc(OC)c1OC 3.55%, COc1cc(OC)c(OC)cc1/C=N/NC(=O)c1cnccn1 9.21%, COc1cccc(/C=N/NC(=O)c2cnccn2)c1 8.84%
